ETS1 binding intensity and RUNX1 binding intensity data for 14 sequences are collected here from the supplement of paper PMC10681739.

Experiment [1] addresses T1, ETS1 (UniProt P14921).
T1 sequence: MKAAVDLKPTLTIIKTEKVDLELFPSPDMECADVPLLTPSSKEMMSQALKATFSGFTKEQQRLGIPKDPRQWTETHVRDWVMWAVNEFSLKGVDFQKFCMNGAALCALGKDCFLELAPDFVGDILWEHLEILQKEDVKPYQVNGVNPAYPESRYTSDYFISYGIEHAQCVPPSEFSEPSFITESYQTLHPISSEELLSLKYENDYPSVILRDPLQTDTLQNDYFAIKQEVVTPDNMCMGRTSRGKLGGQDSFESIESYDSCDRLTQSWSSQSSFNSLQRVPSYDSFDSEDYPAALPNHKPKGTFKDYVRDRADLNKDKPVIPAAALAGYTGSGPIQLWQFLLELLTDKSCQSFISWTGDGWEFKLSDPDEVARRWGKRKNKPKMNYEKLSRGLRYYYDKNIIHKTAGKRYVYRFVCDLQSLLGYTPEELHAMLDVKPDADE
As to the kind of experiment: ETS1 binding intensity (PBM fluorescence), ETS1 alone (arbitrary fluorescence units); higher = stronger binding. To be noted: ETS1 concentration 1 nM; RUNX1 concentration 0 nM.

Experiment [2] concerns the target RUNX1 (UniProt Q01196). Nature of the experiment: RUNX1 binding intensity (PBM fluorescence), RUNX1 alone (arbitrary fluorescence units); higher = stronger binding. Particulars: RUNX1 concentration 2 nM; ETS1 concentration 0 nM. How it is done:
(§1)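 Cooperative gcPBM on 36-bp genomic probes with neighbouring ETS1 and RUNX1 sites. Recombinant human RUNX1 (2 nM) was incubated alone or with ETS1 (25 nM) and detected with anti-RUNX1 antibody plus Alexa488 secondary. Values are medians over 4 replicate spots; the RUNX1+ETS1 data were normalised to the RUNX1-only data. The probes sit in constant array flanks that are not printed.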

Experiment [3] deals with T1, ETS1. Nature of the experiment: ETS1 binding intensity (PBM fluorescence) in presence of RUNX1, normalised to ETS1-only experiment (arbitrary fluorescence units); higher = stronger binding. Particulars: ETS1 concentration 1 nM; RUNX1 concentration 25 nM.
Experiment [4] deals with RUNX1 (UniProt Q01196). As to the kind of experiment: RUNX1 binding intensity (PBM fluorescence) in presence of ETS1, normalised to RUNX1-only experiment (arbitrary fluorescence units); higher = stronger binding. Particulars: RUNX1 concentration 2 nM; ETS1 concentration 25 nM. How it is done: as §1
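Throughout, for RUNX1 binding intensity (PBM fluorescence) in presence of ETS1, normalised to RUNX1-only experiment: Full-length recombinant human ETS1 or RUNX1 bound to double-stranded 36-bp genomic probes on microarrays, detected by protein-specific primary antibody and Alexa488 secondary, spot fluorescence as median of four replicate spots.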
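Throughout, for RUNX1 binding intensity (PBM fluorescence), RUNX1 alone: Full-length recombinant human RUNX1 bound to double-stranded 36-bp genomic probes on a high-density microarray, scored as Alexa488 fluorescence per spot via anti-RUNX1 antibody, median of four replicate spots.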

Sequence of RUNX1 (Q01196 whole entry): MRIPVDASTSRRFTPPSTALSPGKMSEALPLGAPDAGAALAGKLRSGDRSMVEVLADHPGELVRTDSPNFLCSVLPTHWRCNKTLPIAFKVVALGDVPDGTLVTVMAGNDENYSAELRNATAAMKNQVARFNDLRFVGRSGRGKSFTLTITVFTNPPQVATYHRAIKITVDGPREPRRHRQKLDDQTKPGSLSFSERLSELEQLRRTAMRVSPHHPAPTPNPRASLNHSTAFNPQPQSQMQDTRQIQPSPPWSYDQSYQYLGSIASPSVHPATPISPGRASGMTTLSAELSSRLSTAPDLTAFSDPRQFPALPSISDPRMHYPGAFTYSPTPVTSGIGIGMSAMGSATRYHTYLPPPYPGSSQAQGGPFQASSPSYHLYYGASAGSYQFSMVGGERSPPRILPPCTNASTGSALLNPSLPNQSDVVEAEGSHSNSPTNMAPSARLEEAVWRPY

As for GGGGCAGCTTCCGGCAGGAGAGCCCGCATTCACGGC, the ETS1 binding intensity was determined as 731 in experiment [1] and 751 in experiment [3]. In addition, the RUNX1 binding intensity was 1370 in experiment [2] and 2360 in experiment [4].

Consider CCGGGACAGGAAGAGGCTGGGGACCGCGGCGAAGGT, for which the ETS1 binding intensity came to 1440 in experiment [1] and 1550 in experiment [3]. For the same sequence, the RUNX1 binding intensity is 710 in experiment [2] and 1030 in experiment [4].

CTGCGCGGCCGGAAGTCGGCGGTTTCCCAGACGACG: the ETS1 binding intensity in experiment [1] is 20800; in experiment [3], 30000. Besides, the RUNX1 binding intensity in experiment [2] came out at 759; in experiment [4], 2820.

Consider AAACAGGAAATCACAGCAGCGTTGCGGAGTGGAGCA, for which the results for the ETS1 binding intensity in experiment [1] and in experiment [3] were 1100 and 1110, respectively. The RUNX1 binding intensity in experiment [2] came to 754; in experiment [4], 883.

Consider GTCCTCCACTATTGTTTCCGGCCGCAGCAGAGGCGG, for which the ETS1 binding intensity in experiment [1] came out at 1870; in experiment [3], 2090. Further, the RUNX1 binding intensity in experiment [2] came out at 1070; in experiment [4] it was 2170.

For the sequence TCCCCTTTCCGGGAAGGGTTGGGGATCTGACCACGT, the results for the ETS1 binding intensity in experiment [1] and in experiment [3] were 437 and 498, respectively. Also, the RUNX1 binding intensity worked out at 728 in experiment [2] and 1320 in experiment [4].

As for AACCCCAAAACGGAAACACCGGAGCCACAAGCTGAG, the figures for the ETS1 binding intensity in experiment [1] and in experiment [3] were 731 and 961, respectively. In addition, the RUNX1 binding intensity is 900 in experiment [2] and 1300 in experiment [4].

With GGGCGGGTCAGCGGAAGTGAGGGCGGTTGAGGCTGG, the ETS1 binding intensity was 4740 in experiment [1] and 4550 in experiment [3]. The RUNX1 binding intensity in experiment [2] came out at 742; in experiment [4], 1320.

For GGCCCGGCCGGAAGAAGCCACCTCCCCCGCACGCGT, the results for the ETS1 binding intensity in experiment [1] and in experiment [3] were 2410 and 2860, respectively. In addition, the RUNX1 binding intensity in experiment [2] is 849; in experiment [4] it was 1240.

As to AGGCTGTGGCGGAAGTGGTCGCGTTACCGCTTGTTT, the ETS1 binding intensity is 6340 in experiment [1] and 12100 in experiment [3]. In addition, the RUNX1 binding intensity in experiment [2] turned out to be 712; in experiment [4] it was 3760.

Turning to GCGACCCGACCCGGCGGAAACCACCTCGACAGCCTC, the values for the ETS1 binding intensity in experiment [1] and in experiment [3] were 915 and 1000, respectively. Moreover, the values for the RUNX1 binding intensity in experiment [2] and in experiment [4] were 953 and 941, respectively.

For the sequence GCTTCTTCCGGCCGGGCCGAGAGGTGGTTACATTCG, the ETS1 binding intensity came to 683 in experiment [1] and 700 in experiment [3]. The RUNX1 binding intensity was found to be 792 in experiment [2] and 1940 in experiment [4].

As to CTCACAGCAGCCCCAGGAAACCACCTCTTCCTTCAG, the ETS1 binding intensity in experiment [1] came to 847; in experiment [3] it was 876. For the same sequence, the RUNX1 binding intensity was 997 in experiment [2] and 1030 in experiment [4].

As for TCTGCCGCCAGCCCATCCGCGACCGCATCCAGATCT, the ETS1 binding intensity in experiment [1] came to 346; in experiment [3], 653. Further, the RUNX1 binding intensity in experiment [2] worked out at 1250; in experiment [4], 1210.
